# Experimental data from PubChem BioAssay (EPA / NIEHS).
# “And” between values parts separate entries of the source, which are not always exact repeats. Identical values can stand only once. Records with an inconclusive call do not appear. The source made the active and inactive calls. How the source made its calls, unless noted: active means hit-call score of the fitted dose curve at least 0.9, where 1 is the maximum; inconclusive means response in the unintended direction; inactive means score below 0.9.
# What was measured:
# DIO1 (gene 1733) = assay: CCTE_GLTED_hDIO1: CCTE's human Deiodinase 1 (DIO1) Inhibition Assay, Great Lakes Toxicology and Ecology Division (GLTED) Lab (AID 2283987);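 further: isolated human DIO1 enzyme in a cell-free setup rather than cells; enzyme activity read as free iodide liberated from substrate via Sandell-Kolthoff colorimetry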
# Outline: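 Chemicals are tested on human DIO1 without cells for 3 h. Uninhibited enzyme frees iodide, which speeds cerium(IV) reduction by arsenic and is read by spectrophotometry.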
# [1] = CCTE_Simmons_MITO_max_resp_rate: CCTE's HepG2 Seahorse XF Respirometric Screening Assay at Maximal Respiratory State [uncoupled], Simmons Lab (AID 2284002; active means hit-call score of the fitted dose curve at least 0.9, where 1 is the maximum; inactive means score below 0.9); conditions: actives raise or lower the signal
# Outline: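 Uncoupled (FCCP) respiration of HepG2 cells served as the endpoint, with measurements at 6-minute intervals across a 72-minute run and compounds dosed at 7 concentrations up to 100 uM final.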
# [2] = CCTE_Simmons_MITO_viability: CellTiter-Glo Viability Assessment for CCTE's HepG2 Seahorse XF Respirometric Screening Assay [post-hoc], Simmons Lab (AID 2284007);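 on AC50: cells exposed to chemical for 90 min before the ATP read; actives lower ATP signal relative to DMSO baseline meaning reduced viability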
# Outline: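 Luciferase-coupled ATP read-out after the Seahorse run: HepG2 cells treated 90 minutes with test chemical, 7-point series of 125 nM–100 uM final, in triplicate biological runs. Vehicle DMSO; dichlone as positive control over 8 concentrations.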
# [3] = target: Nucleoli Translocation, AR (gene 367) (UniProt P10275); assay: UPITT_HCI_U2OS_AR_TIF2_Nucleoli_Antagonist: University of Pittsburgh U2OS Androgen Receptor-Transcriptional Intermediary Factor 2 (AR-TIF2) Antagonism High Content Imaging Assay for Nucleoli Translocation (AID 2283997)
# Outline: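 Compounds are added at 20 uM final concentration in 0.2% DMSO to U2OS cells carrying AR-RFP and TIF2-GFP fusions. Nucleolar AR-RFP fluorescence is then quantified by automated imaging. Antagonism is fitted positively against DHT baseline.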
# [4] = target: Nucleoli Translocation, AR (gene 367) (UniProt P10275); assay: UPITT_HCI_U2OS_AR_TIF2_Nucleoli_Agonist: University of Pittsburgh U2OS Androgen Receptor-Transcriptional Intermediary Factor 2 (AR-TIF2) Agonism High Content Imaging Assay for Nucleoli Translocation (AID 2283998)
# From the text: UPITT_AR_TIF2_PPIB is a cell-based, high-content imaging assay that uses U2OS, a human osteosarcoma cell line, expressing a human androgen receptor fused to red fluorescent protein and the coactivator TIF2 fused to green fluorescent protein. UPITT_HCI_U2OS_AR_TIF2_Nucleoli_Agonist is one of four assay components measured from the UPITT_AR_TIF2_PPIB assay. It is designed to make measurements of red fluorescence localized in the nucleolar region of the cell nucleus as detected with high-content fluorescent imaging.Data from the assay component UPITT_HCI_U2OS_AR_TIF2_Nucleoli_Agonist was analyzed into 1 assay endpoint. This assay endpoint, UPITT_HCI_U2OS_AR_TIF2_Nucleoli_Agonist, was analyzed in the positive analysis fitting direction relative to DMSO as the baseline of activity. Using a type of binding reporter, measures of receptor for gain-of-signal activity can be used to understand the binding at the pathway-level as it relates to the gene AR.
# Daughter plates containing 2 uL of 10 mM compounds in DMSO were prepared and replicated from the 384-well Library of Pharmacologically Active Compounds (LOPAC) master plates using the Bravo outfitted with a 384-well transfer head. Aluminum adhesive plate seals were applied with an Abgene Seal-IT 100 (Rochester, NY) plate sealer, and the plates were stored at -20 C in a Matrical MatriMinistore (Spokane, WA) automated compound storage and retrieval system. For screening, LOPAC daughter plates were withdrawn from -20C storage, thawed to ambient temperature, centrifuged 1-2 min at 50 g, and the plate seals were removed before the transfer of 98 uL of serum-free tissue culture medium (SFM) into wells using the BioTek Microflo liquid handler (BioTek, Winooski, VT) to generate a 200 uM intermediate stock concentration of library compounds (2.0% DMSO). The diluted compounds were mixed by repeated aspiration and dispensation using a 384-well P30 dispensing head on the Evolution P3 (EP3) liquid handling platform (PerkinElmer, Waltham, MA) and then 5 uL of diluted compounds was transferred to the wells of assay plates. In the LOPAC screen, compounds were individually tested at a final concentration of 20 uM (0.2% DMSO). After the diluted compounds had been transferred from the daughter plates to the primary HCS assay plates, aluminum adhesive plate seals were applied and the diluted daughter plates were stored frozen at -20C. To confirm active compounds identified in the primary screen, we withdrew the LOPAC daughter plates containing the 200 uM intermediate concentration of library compounds (2.0% DMSO) from -20C storage, thawed them to ambient temperature, centrifuged them for 1-2 min at 50 g, and removed the plate seals. A work list was generated to direct the Multiprobe Janus liquid handling platform (PerkinElmer) to cherry pick 75 uL from the wells of the diluted daughter plates that were flagged active in the primary screen and to reformat these into a 384-well plate hit confirmation daughter plate. Five microliters of primary HCS active compounds was then transferred into triplicate wells of assay plates using a 384-well P30 dispensing head on the Evolution P3 (EP3) liquid handling platform (PerkinElmer). […] Daughter plates containing 2 uL of the serially diluted compounds in DMSO were prepared and replicated from the 384-well serial dilution master plates using the Bravo outfitted with a 384-well transfer head. Aluminum adhesive plate seals were applied and plates were stored at -20C. For testing in the bioassays, daughter plates were withdrawn from -20C storage, thawed to ambient temperature, centrifuged for 1-2 min at 50 g, and the plate seals were removed before the transfer of 38 uL of SFM into wells using the BioTek Microflo liquid handler (BioTek) to generate an intermediate stock concentration of library compounds ranging from 1.95 to 500 uM (5.0% DMSO). […]
# [5] = target: Ratio of Nucleoli Translocation and Cytoplasm, AR (gene 367) (UniProt P10275); assay: UPITT_HCI_U2OS_AR_TIF2_Nucleoli_Cytoplasm_Ratio_Agonist: University of Pittsburgh U2OS Androgen Receptor-Transcriptional Intermediary Factor 2 (AR-TIF2) Agonism High Content Imaging Assay for Ratio of Nucleoli Translocation and Cytoplasm (AID 2284000);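 further: hits raise the red nucleolar to cytoplasm ratio above vehicle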
# Outline: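 Human osteosarcoma U2OS line, AR-RFP plus TIF2-GFP; compounds 0.195–50 uM final, 0.5% DMSO. Readout: nucleolar/cytoplasmic RFP ratio by HCI, positive direction vs DMSO baseline.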
# [6] = target: Ratio of Nucleoli Translocation and Cytoplasm, AR (gene 367) (UniProt P10275); assay: UPITT_HCI_U2OS_AR_TIF2_Nucleoli_Cytoplasm_Ratio_Antagonist: University of Pittsburgh U2OS Androgen Receptor-Transcriptional Intermediary Factor 2 (AR-TIF2) Antagonism High Content Imaging Assay for Ratio of Nucleoli Translocation and Cytoplasm (AID 2283999);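 further: antagonists lower the DHT-driven ratio of nucleolar to cytoplasmic red signal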
# Outline: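 High-content imaging of red fluorescence ratio, nucleoli versus cytoplasm, in U2OS expressing AR-RFP and TIF2-GFP, fitted relative to DHT. Compounds tested once at 20 uM final, then 0.195 to 50 uM final in serial dilution.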
# [7] = CCTE_Harrill_HTTr_Apoptosis_PRF_DMEM_6hr: (Pilot) CCTE's 6-hour Apoptosis Assessment for the High-Throughput Transcriptomics (HTTr) Platform, in MCF-7 cells cultured phenol red-free DMEM + 10% charcoal-stripped fetal bovine serum, Harrill Lab (AID 2283984; active means hit-call score of the fitted dose curve at least 0.9, where 1 is the maximum; inactive means score below 0.9)
# Outline: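 Caspase-3/7 activity (CellEvent Green) read by high-content imaging 6 h after dosing, eight concentrations. Cells: MCF-7, phenol red-free DMEM with 10% charcoal-stripped serum. Curves fit both directions against DMSO.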
# [8] = CCTE_Harrill_HTTr_Apoptosis_PRF_DMEM_12hr: (Pilot) CCTE's 12-hour Apoptosis Assessment for the High-Throughput Transcriptomics (HTTr) Platform, in MCF-7 cells cultured in phenol red-free DMEM + 10% charcoal-stripped fetal bovine serum, Harrill Lab (AID 2283985; active means hit-call score of the fitted dose curve at least 0.9, where 1 is the maximum; inactive means score below 0.9)
# Outline: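 Caspase-3/7 activity by CellEvent Green high content imaging after 12 h compound exposure (eight concentrations) in MCF-7 grown in phenol red-free DMEM plus 10% charcoal-stripped serum; DMSO as baseline.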
# [9] = CCTE_Harrill_HTTr_Apoptosis_PRF_DMEM_24hr: (Pilot) CCTE's 24-hour Apoptosis Assessment for the High-Throughput Transcriptomics (HTTr) Platform, in MCF-7 cells cultured in phenol red-free DMEM + 10% charcoal-stripped fetal bovine serum, Harrill Lab (AID 2283986; active means hit-call score of the fitted dose curve at least 0.9, where 1 is the maximum; inactive means score below 0.9)
# Outline: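 Eight concentrations tested for 24 h on MCF-7 grown in charcoal-stripped serum, phenol red-free DMEM. High content imaging of CellEvent Caspase 3/7 Green signal gives apoptosis read-out, fitted both ways relative to DMSO.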
# Sequence of Nucleoli Translocation, AR (gene 367) (P10275 whole entry, looked up, the tested form may be a part): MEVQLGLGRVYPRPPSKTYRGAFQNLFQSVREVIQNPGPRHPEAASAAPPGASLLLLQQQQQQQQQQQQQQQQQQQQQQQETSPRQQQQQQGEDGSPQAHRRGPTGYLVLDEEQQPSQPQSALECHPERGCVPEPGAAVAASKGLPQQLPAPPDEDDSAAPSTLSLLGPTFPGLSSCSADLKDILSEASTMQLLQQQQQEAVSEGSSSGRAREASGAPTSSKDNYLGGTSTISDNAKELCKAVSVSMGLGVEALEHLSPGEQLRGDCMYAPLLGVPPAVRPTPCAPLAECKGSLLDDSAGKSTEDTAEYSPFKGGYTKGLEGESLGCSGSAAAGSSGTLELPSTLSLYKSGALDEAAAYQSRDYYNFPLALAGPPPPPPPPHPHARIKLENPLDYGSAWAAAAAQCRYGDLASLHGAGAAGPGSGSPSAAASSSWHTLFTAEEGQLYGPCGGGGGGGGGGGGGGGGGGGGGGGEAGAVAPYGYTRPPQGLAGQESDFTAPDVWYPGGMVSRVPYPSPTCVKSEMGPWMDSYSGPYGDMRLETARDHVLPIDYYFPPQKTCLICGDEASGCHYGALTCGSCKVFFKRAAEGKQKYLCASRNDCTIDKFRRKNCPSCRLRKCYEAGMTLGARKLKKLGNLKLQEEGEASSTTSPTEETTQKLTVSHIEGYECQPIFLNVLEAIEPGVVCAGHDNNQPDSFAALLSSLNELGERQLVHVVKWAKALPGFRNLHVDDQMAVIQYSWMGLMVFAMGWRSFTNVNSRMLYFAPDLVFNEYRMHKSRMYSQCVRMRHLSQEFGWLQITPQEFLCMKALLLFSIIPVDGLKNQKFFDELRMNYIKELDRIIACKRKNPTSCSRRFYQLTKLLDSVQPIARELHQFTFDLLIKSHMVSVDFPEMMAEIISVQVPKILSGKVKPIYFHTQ
# Sequence of Ratio of Nucleoli Translocation and Cytoplasm, AR (gene 367) (P10275 whole entry, looked up): as the sequence (P10275 whole entry, looked up, the tested form may be a part) above
smiles,measurement,setting,value
Oc1cc(Cl)ccc1Oc1ccc(Cl)cc1Cl,AC50,DIO1 (gene 1733),60.4 µM (active) [middle of 5 runs]
same,AC50,[1],19.3 µM (active)
same,outcome,[2],inactive
Cc1[nH]c(=O)n(C(C)(C)C)c(=O)c1Cl,outcome,[3],inactive
same,outcome,[4],inactive
same,outcome,[5],inactive
O=S1OCC2C(CO1)C1(Cl)C(Cl)=C(Cl)C2(Cl)C1(Cl)Cl (stereo unspecified),AC50,[3],30.6 µM (active)
same,outcome,[4],inactive
same,outcome,[6],inactive
O=C(O)COc1ccc(Cl)cc1Cl,outcome,[1],inactive
O=S(=O)(O)C(F)(F)C(F)(F)C(F)(F)C(F)(F)C(F)(F)C(F)(F)C(F)(F)C(F)(F)F,outcome,[7],inactive
same,outcome,[8],inactive
same,outcome,[9],inactive
same,AC50,DIO1 (gene 1733),173 µM (active) and 159 µM (active) and 170 µM (active)
CCCN(CCC)c1c([N+](=O)[O-])cc(C(F)(F)F)cc1[N+](=O)[O-],outcome,[3],inactive
same,outcome,[6],inactive
same,outcome,[5],inactive
CC[C@H](C)[C@H]1O[C@]2(C=C[C@@H]1C)C[C@@H]1C[C@@H](C/C=C(\C)[C@@H](O[C@H]3C[C@H](OC)[C@@H](O[C@H]4C[C@H](OC)[C@@H](O)[C@H](C)O4)[C@H](C)O3)[C@@H](C)/C=C/C=C3\CO[C@@H]4[C@H](O)C(C)=C[C@@H](C(=O)O1)[C@]34O)O2 (tested in a mixture with another compound),AC50,[1],18 µM (active)
COP(=S)(OC)Oc1ccc([N+](=O)[O-])cc1,outcome,[1],inactive
same,outcome,[2],inactive
N#Cc1c(Cl)c(Cl)c(Cl)c(C#N)c1Cl,AC50,DIO1 (gene 1733),30.1 µM (active)
same,outcome,[1],inactive
same,AC50,[2],20 µM (active)
COP(=S)(OC)Oc1ccc(SC)c(C)c1,AC50,DIO1 (gene 1733),10.7 µM (active)
O=[N+]([O-])c1c(Cl)c(Cl)c(Cl)c(Cl)c1Cl,AC50,[3],20.6 µM (active)
same,outcome,[4],inactive
same,outcome,[6],inactive
same,outcome,[5],inactive
CCC(C)(C)C(=O)OC1=C(c2ccc(Cl)cc2Cl)C(=O)OC12CCCCC2,AC50,[3],50 µM (active)
same,outcome,[4],inactive
same,outcome,[6],inactive
same,outcome,[5],inactive
C[C@H]1[C@H](c2ccc(Cl)cc2)SC(=O)N1C(=O)NC1CCCCC1,AC50,[3],27.4 µM (active)
same,outcome,[4],inactive
same,outcome,[6],inactive
same,outcome,[5],inactive
CCOC1Oc2ccc(OS(C)(=O)=O)cc2C1(C)C (stereo unspecified),outcome,[3],inactive
same,outcome,[5],inactive
same,AC50,[1],35.3 µM (active)
same,outcome,[2],inactive
CCC(C)Nc1c([N+](=O)[O-])cc(C(C)(C)C)cc1[N+](=O)[O-] (stereo unspecified),outcome,[1],inactive
same,outcome,[2],inactive
CC1(c2ccc(Oc3ccccc3)cc2)OC(=O)N(Nc2ccccc2)C1=O (stereo unspecified),AC50,[1],3.04 µM (active)
same,outcome,[2],inactive
CCC(C)(NC(=O)c1cc(Cl)c(C)c(Cl)c1)C(=O)CCl (stereo unspecified),AC50,DIO1 (gene 1733),16.1 µM (active)
same,outcome,[1],inactive
O=C(O)C(F)(F)C(F)(F)C(F)(F)C(F)(F)C(F)(F)C(F)(F)C(F)(F)F,outcome,[7],inactive
same,outcome,[8],inactive
same,outcome,[9],inactive
O=C(O)CCCOc1ccc(Cl)cc1Cl,outcome,[3],inactive
same,outcome,[4],inactive
same,outcome,[5],inactive
same,outcome,[1],inactive
CCOCN(C(=O)CCl)c1c(C)cccc1CC,outcome,[1],inactive
same,outcome,[2],inactive
O=[N+]([O-])/N=C1\NCCN1Cc1ccc(Cl)nc1,outcome,[3],inactive
same,outcome,[4],inactive
same,outcome,[5],inactive
CCCN(CCOc1c(Cl)cc(Cl)cc1Cl)C(=O)n1ccnc1,outcome,[7],inactive
same,outcome,[8],inactive
same,outcome,[9],inactive
same,AC50,[1],18 µM (active)
same,AC50,[2],13.6 µM (active)
C#CCN1C(=O)COc2cc(F)c(N3C(=O)C4=C(CCCC4)C3=O)cc21,outcome,[3],inactive
same,outcome,[4],inactive
same,outcome,[6],inactive
same,outcome,[5],inactive
same,AC50,[1],53.1 µM (active)
same,outcome,[2],inactive
CC(C)(C)C(O)/C(=C\c1ccc(Cl)cc1Cl)n1cncn1 (stereo unspecified),AC50,[1],21.1 µM (active)
same,outcome,[2],inactive
Oc1ccc(Cl)cc1Cc1ccccc1,AC50,[3],19.1 µM (active)
same,AC50,[4],13 µM (active)
same,AC50,[6],7.42 µM (active)
same,AC50,[1],32.8 µM (active) and 41.5 µM (active)
same,outcome,[2],inactive
